Test results published in PubChem BioAssay AID1159580 (chemical genetic matrix, 2015).
Where “and” joins values, the source holds several entries; their conditions need not be identical. Equal entries are not always repeated. Screen size: about 5,500 compounds; about 2,000 (36%) were called active. Inconclusive results (about 18%) are left out. No stated cut-off is given here; in the data, active means normalized growth mostly below about 0.91 (no sharp cut-off); inconclusive means no clear call, values can overlap the other calls; inactive means mostly above about 0.92. The list shows a part of the results.

Test: chemical genetic growth profiling, strain panel (AID 1159580);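 further: tested at 20 µM; growth read once vehicle control cultures reached saturation at 30 °C; 1 = growth at the plate median or of vehicle wells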
Conditions: S. cerevisiae deletion strains, growth OD

Measured: normalized growth

NCC(N)C(=O)c1ccccc1 (stereo not drawn)
inactive: locus YAL013W, strain DEP1, stronger effect = lower value 1.01 | locus YAL021C, strain ccr4, stronger effect = lower value 0.979 | locus YAL026C, strain drs2, stronger effect = lower value 1.06 | locus YAL030W, strain snc1, stronger effect = lower value 1.02 | locus YBL061C, strain skt5, stronger effect = lower value 1.03 | locus YBR009C, strain hhf1, stronger effect = lower value 1.04 | locus YBR021W, strain FUR4, stronger effect = lower value 0.993 | locus YBR023C, strain chs3, stronger effect = lower value 1.02 | locus YBR171W, strain sec66, stronger effect = lower value 1.04 | locus YBR229C, strain ROT2, stronger effect = lower value 1.01 | locus YBR231C, strain swc5, stronger effect = lower value 1.02 | locus YBR279W, strain paf1, stronger effect = lower value 1.03 | locus YCL011C, strain gbp2, stronger effect = lower value 1.02 | locus YCL016C, strain dcc1, stronger effect = lower value 1.01 | locus YCL029C, strain bik1, stronger effect = lower value 0.995 | locus YCL061C, strain MRC1, stronger effect = lower value 1.03 | locus YCL069W, strain vba3, stronger effect = lower value 1.02 | locus YCR088W, strain abp1, stronger effect = lower value 1.02 | locus YDL005C, strain med2, stronger effect = lower value 1.03 | locus YDL035C, strain GPR1, stronger effect = lower value 1.02 | locus YDL040C, strain nat1, stronger effect = lower value 1.02 | locus YDL074C, strain BRE1, stronger effect = lower value 1.01 | locus YDL101C, strain DUN1, stronger effect = lower value 1.01 | locus YDL185W, strain tfp1, stronger effect = lower value 1 | locus YDL192W, strain arf1, stronger effect = lower value 1.01 | locus YDR001C, strain nth1, stronger effect = lower value 1.01 | locus YDR069C, strain doa4, stronger effect = lower value 1.02 | locus YDR101C, strain arx1, stronger effect = lower value 0.997 | locus YDR137W, strain rgp1, stronger effect = lower value 1.03 | locus YDR150W, strain NUM1, stronger effect = lower value 1.01 | locus YDR159W, strain sac3, stronger effect = lower value 1.05 | locus YDR162C, strain NBP2, stronger effect = lower value 1.02 | locus YDR195W, strain ref2 1.01 | locus YDR297W, strain sur2, stronger effect = lower value 1.02 | locus YDR318W, strain mcm21, stronger effect = lower value 1.01 | locus YDR334W, strain swr1, stronger effect = lower value 1.02 | locus YDR335W, strain msn5, stronger effect = lower value 1.03 | locus YDR388W, stronger effect = lower value 0.998 | locus YDR392W, strain spt3, stronger effect = lower value 0.962 | locus YDR502C, strain sam2, stronger effect = lower value 0.988 | locus YEL003W, strain gim4, stronger effect = lower value 1.04 | locus YEL037C, strain rad23, stronger effect = lower value 1.03 | locus YEL061C, strain CIN8 (second series), stronger effect = lower value 1.03 | locus YEL061C, strain CIN8, stronger effect = lower value 1.01 | locus YER015W, strain faa2, stronger effect = lower value 1.03 | locus YER016W, strain bim1, stronger effect = lower value 1.03 | locus YER110C, stronger effect = lower value 1 | locus YER111C, strain swi4, stronger effect = lower value 1.03 | locus YER155C, strain BEM2 (second series), stronger effect = lower value 0.99 | locus YER155C, strain BEM2, stronger effect = lower value 1.01 | locus YER167W, strain BCK2, stronger effect = lower value 1.01 | locus YFR010W, strain ubp6, stronger effect = lower value 1.03 | locus YGL078C, strain dbp3, stronger effect = lower value 1.02 | locus YGL086W, strain mad1, stronger effect = lower value 0.999 | locus YGL167C, strain pmr1, stronger effect = lower value 1.03 | locus YGL173C, strain kem1, stronger effect = lower value 1.06 | locus YGL227W, strain vid30, stronger effect = lower value 1.02 | locus YGL240W, strain doc1, stronger effect = lower value 1.01 | locus YGL248W, strain PDE1, stronger effect = lower value 1.02 | locus YGL253W, strain hxk2, stronger effect = lower value 1.05 | locus YGR135W, strain pre9, stronger effect = lower value 1 | locus YGR229C, strain SMI1, stronger effect = lower value 1.02 | locus YGR252W, strain gcn5, stronger effect = lower value 0.96 | locus YHR013C, strain ard1, stronger effect = lower value 1.04 | locus YHR027C, strain rpn1, stronger effect = lower value 1.04 | locus YHR030C, strain SLT2, stronger effect = lower value 1.01 and 0.973 | locus YHR079C, strain IRE1 (second series), stronger effect = lower value 1 | locus YHR079C, strain IRE1, stronger effect = lower value 0.97 | locus YHR094C, strain hxt1, stronger effect = lower value 0.996 | locus YHR129C, strain ARP1, stronger effect = lower value 1.01 | locus YHR142W, strain chs7, stronger effect = lower value 1.05 | locus YHR200W, strain rpn10, stronger effect = lower value 0.999 | locus YIL066C, strain RNR3, stronger effect = lower value 1.01 | locus YIL073C, strain SPO22, stronger effect = lower value 0.986 | locus YIL125W, strain kgd1, stronger effect = lower value 1 | locus YIR030C, strain dcg1, stronger effect = lower value 1 | locus YJL092W, strain hpr5, stronger effect = lower value 1.03 | locus YJL095W, strain BCK1 (second series), stronger effect = lower value 1.03 | locus YJL095W, strain BCK1, stronger effect = lower value 1.02 and 0.963 | locus YJL115W, strain asf1, stronger effect = lower value 1.03 | locus YJL129C, strain trk1, stronger effect = lower value 1.04 | locus YJL134W, strain LCB3, stronger effect = lower value 1.01 | locus YJL154C, strain vps35, stronger effect = lower value 1.02 | locus YJL164C, strain tpk1, stronger effect = lower value 1.03 | locus YJL166W, strain qcr8, stronger effect = lower value 1.02 | locus YJL168C, strain set2, stronger effect = lower value 1.01 | locus YJL187C, strain SWE1 (second series), stronger effect = lower value 1 | locus YJL187C, strain SWE1, stronger effect = lower value 1.05
